Columns and labels:
Assay type in all cases: functional
[1] = molecular target: Solute carrier family 2, facilitated glucose transporter member 1 (Homo sapiens) (UniProt P11166); assay: ST_JUDE_LEISH: Cytotoxicity at 2uM final concentration against transgenic Leishmania Mexicana promastigotes LmGLUT1 that are glucose transport deficient and complemented with the human glucose transporter GLUT1. Activity is measured by DNA content using SYBR green in vitro
[2] = molecular target: Hexose transporter 1 (Plasmodium falciparum) (UniProt O97467); assay: ST_JUDE_LEISH: Cytotoxicity at 2uM final concentration against transgenic Leishmania Mexicana promastigotes LmPfHT that are glucose transport deficient and complemented with the Plasmodium falciparum hexose transporter. Activity is measured by DNA content using SYBR green in vitro
[3] = molecular target: Glucose transporter (Leishmania mexicana) (UniProt O61059); assay: ST_JUDE_LEISH: Cytotoxicity at 2uM final concentration against transgenic Leishmania Mexicana promastigotes LmGT2 that are glucose transport deficient and complemented with the L. Mexicana glucose transporter 2. Activity is measured by DNA content using SYBR green in vitro

Chain of Solute carrier family 2, facilitated glucose transporter member 1 (Homo sapiens) (P11166 whole entry): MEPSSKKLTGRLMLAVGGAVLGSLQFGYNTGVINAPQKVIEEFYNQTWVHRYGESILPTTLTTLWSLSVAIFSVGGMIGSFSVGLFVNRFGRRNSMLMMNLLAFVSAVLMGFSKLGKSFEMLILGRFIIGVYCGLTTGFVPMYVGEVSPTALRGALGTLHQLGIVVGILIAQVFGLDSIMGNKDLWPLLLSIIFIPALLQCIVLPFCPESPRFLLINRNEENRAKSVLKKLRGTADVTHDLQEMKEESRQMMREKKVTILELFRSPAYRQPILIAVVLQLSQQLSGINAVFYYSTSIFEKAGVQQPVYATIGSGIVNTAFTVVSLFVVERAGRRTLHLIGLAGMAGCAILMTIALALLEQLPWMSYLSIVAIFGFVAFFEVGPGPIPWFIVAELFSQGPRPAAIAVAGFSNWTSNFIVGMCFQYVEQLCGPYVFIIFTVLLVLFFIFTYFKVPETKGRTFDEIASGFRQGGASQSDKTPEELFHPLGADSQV

SMILES	inhibition [1] [%]	inhibition [2] [%]	inhibition [3] [%]
COCCNCc1cccc(-c2ccc3c(Nc4ccc(Oc5ccccc5)cc4)ccnc3c2)c1	-0.07	1.17	-0.14
COCCOc1ccc(C(F)(F)F)cc1NC(=O)Cc1c(F)cccc1Cl	11.3	8.21	6.01
CCCCCNC(=N)N/N=C/c1c[nH]c2ccc(OC)cc12	1.71	3.63	-0.13
COc1ccc(NC(=O)c2cccc(Br)c2)cc1N1CCN(CCCCCCCN2CCN(c3cc(NC(=O)c4cccc(Br)c4)ccc3OC)CC2)CC1	3.47	2.27	0.78
COc1c(C2CCN(CCCCNC(=O)c3ccc(-c4ccc(C(F)(F)F)cc4)c(C(=O)OC(C)C)c3)CC2)ccc2c1CCCC2	1.36	1.79	0.91
COCCOc1nc(N)nc2ncc(Cc3cc(OC)ccc3OC)c(C)c12	0.79	0.23	-1.06
FC(F)(F)c1ccc(Nc2nnnc3ccccc23)cc1	7.74	7.45	6.1
Cc1ccc(CNC(=O)[C@H](Cc2ccccc2)Nc2cc(C)nc(NCc3ccccc3C)n2)cc1	5.69	5.01	2.6
S=c1nc(-c2ccccc2)n2ccsc2n1	1.86	2	2.44
CC(CCNc1c2ccccc2nc2ccccc12)N1CCN(C)CC1 (stereo not given)	30.8	29.1	20.8
Fc1ccc(NC(S)=NN=Cc2ccccn2)cc1	4.22	2.09	-1.91
Cc1ccc(O)cc1Nc1ccnc2ccc(-c3cccc(CN(C)C)c3)cc12	0.24	-2.77	0.73
CCCCCCCCOc1ccc(N2C(N)=NC(N)=NC2(C)C)cc1	2.56	3.69	-0.03
CN1CCc2cc(O)c(NS(=O)(=O)c3ccc(-c4ccc(Cl)cc4)cc3)cc2CC1	12.4	9.38	9.99
COc1ccc(Nc2nccc(N3CCC(NC(=O)Nc4ccc5c(c4)OCO5)C3)n2)cc1 (stereo not given)	0.18	1.7	1.21

— ChEMBL document CHEMBL3433997, “St. Jude Leishmania screening dataset” (2016)
